These results are taken from ChEMBL document CHEMBL1961873, “Compounds: GSK PKIS; Assays: Nanosyn kinase panel” (2012).

The subject of assay [1] is Tyrosine-protein kinase ABL1 (Homo sapiens), P00519 [T315I]. To be noted: at 1 µM.
For assay [2], the system named is Tyrosine-protein kinase ABL1 (Homo sapiens), P00519 [Y253F]. The following applies: at 0.1 µM.
The test system is the same in assay [3]. To be noted: at 1 µM.
For assay [4], the target named is Tyrosine-protein kinase ABL1 (Homo sapiens) (UniProt P00519). To be noted: at 0.1 µM.
Assay [5] has the same target. To be noted: at 1 µM.
For assay [6], the target named is ALK tyrosine kinase receptor (Homo sapiens) (UniProt Q9UM73). The following applies: at 0.1 µM.
Sequence of ALK tyrosine kinase receptor (Homo sapiens) (Q9UM73 19-1620 limits assumed): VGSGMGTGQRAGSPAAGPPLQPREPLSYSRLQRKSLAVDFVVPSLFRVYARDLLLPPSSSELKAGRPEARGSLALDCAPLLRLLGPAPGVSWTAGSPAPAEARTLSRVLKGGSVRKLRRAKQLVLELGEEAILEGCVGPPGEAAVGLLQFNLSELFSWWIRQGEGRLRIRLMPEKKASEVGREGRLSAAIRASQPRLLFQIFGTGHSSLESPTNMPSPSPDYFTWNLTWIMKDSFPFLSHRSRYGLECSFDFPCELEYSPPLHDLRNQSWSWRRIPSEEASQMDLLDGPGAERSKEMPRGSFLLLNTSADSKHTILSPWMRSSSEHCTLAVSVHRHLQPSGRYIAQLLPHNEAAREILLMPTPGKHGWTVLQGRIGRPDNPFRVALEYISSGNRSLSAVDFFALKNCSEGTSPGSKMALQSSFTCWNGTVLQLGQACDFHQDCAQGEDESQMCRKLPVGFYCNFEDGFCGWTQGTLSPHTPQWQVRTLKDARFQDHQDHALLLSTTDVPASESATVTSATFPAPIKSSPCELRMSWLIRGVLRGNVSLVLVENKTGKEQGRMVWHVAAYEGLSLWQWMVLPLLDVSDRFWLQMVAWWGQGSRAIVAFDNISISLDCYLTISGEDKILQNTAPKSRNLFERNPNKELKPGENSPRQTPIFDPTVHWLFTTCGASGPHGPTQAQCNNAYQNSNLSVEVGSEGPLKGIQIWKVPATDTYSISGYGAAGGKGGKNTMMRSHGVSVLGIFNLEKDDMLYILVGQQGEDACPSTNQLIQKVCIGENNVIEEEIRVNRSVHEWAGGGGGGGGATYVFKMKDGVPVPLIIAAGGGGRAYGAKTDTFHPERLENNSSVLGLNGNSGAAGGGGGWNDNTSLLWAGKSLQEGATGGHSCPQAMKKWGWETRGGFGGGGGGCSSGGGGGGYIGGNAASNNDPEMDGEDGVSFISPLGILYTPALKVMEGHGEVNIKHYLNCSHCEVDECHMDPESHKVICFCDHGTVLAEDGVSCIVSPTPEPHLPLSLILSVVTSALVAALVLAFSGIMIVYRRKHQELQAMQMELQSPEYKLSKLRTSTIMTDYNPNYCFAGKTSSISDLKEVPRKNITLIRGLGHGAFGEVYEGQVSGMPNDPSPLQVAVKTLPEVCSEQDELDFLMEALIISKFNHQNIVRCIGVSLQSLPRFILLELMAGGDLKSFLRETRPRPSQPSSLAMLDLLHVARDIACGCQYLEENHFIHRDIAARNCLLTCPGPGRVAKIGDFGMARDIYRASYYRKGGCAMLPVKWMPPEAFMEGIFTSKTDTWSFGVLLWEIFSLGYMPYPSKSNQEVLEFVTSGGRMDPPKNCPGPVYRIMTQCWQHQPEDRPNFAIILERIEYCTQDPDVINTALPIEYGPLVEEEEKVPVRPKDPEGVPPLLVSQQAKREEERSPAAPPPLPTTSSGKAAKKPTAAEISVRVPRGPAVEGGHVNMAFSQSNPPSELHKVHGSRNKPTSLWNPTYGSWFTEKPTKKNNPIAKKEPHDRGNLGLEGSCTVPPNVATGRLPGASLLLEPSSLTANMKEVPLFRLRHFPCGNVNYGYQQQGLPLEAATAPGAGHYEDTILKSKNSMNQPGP
For assay [7] the target is unchanged. The following applies: at 1 µM.
For assay [8], the target named is Tyrosine-protein kinase ABL2 (Homo sapiens) (UniProt P42684). The following applies: at 0.1 µM.
Sequence of Tyrosine-protein kinase ABL2 (Homo sapiens) (P42684 whole entry): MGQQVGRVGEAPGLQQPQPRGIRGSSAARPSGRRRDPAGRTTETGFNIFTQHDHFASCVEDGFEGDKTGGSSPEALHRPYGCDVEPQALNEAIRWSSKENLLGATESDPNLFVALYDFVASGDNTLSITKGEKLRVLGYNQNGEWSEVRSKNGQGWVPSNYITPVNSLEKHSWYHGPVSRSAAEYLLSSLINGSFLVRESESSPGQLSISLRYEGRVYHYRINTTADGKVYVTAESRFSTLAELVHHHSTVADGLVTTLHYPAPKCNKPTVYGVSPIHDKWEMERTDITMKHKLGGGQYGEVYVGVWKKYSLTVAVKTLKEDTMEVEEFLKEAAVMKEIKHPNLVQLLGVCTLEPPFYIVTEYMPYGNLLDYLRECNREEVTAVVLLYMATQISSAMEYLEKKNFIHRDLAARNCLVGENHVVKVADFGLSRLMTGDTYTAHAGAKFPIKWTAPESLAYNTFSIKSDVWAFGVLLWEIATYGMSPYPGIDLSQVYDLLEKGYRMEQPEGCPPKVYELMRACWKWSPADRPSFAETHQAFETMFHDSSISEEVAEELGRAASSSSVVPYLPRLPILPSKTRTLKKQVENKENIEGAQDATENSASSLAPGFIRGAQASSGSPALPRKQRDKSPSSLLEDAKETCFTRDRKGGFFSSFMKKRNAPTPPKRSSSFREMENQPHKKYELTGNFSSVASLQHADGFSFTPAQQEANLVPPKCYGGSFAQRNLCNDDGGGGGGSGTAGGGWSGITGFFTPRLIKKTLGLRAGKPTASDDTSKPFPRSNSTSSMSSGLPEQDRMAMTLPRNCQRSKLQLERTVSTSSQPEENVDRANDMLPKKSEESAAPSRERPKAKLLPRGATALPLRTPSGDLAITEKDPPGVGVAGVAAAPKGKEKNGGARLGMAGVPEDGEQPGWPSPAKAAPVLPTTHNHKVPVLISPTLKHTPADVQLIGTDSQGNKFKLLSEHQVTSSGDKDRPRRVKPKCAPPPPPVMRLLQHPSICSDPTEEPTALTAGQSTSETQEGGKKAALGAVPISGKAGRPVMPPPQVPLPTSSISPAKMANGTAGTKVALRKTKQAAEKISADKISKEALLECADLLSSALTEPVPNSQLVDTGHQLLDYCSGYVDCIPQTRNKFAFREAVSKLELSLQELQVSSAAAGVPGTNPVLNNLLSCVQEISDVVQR
Assay [9] has the same target. To be noted: at 1 µM.
Assay [10] concerns the target Tyrosine-protein kinase receptor UFO (Homo sapiens) (UniProt P30530). The following applies: at 0.1 µM.
The target is the same in assay [11]. To be noted: at 1 µM.
Assay [12] has as its target Tyrosine-protein kinase Blk (Homo sapiens) (UniProt P51451). To be noted: at 0.1 µM.
The target is the same in assay [13]. The following applies: at 1 µM.
Assay [14] concerns the target T1, Cytoplasmic tyrosine-protein kinase BMX (Homo sapiens) (UniProt P51813).
T1 sequence (whole entry): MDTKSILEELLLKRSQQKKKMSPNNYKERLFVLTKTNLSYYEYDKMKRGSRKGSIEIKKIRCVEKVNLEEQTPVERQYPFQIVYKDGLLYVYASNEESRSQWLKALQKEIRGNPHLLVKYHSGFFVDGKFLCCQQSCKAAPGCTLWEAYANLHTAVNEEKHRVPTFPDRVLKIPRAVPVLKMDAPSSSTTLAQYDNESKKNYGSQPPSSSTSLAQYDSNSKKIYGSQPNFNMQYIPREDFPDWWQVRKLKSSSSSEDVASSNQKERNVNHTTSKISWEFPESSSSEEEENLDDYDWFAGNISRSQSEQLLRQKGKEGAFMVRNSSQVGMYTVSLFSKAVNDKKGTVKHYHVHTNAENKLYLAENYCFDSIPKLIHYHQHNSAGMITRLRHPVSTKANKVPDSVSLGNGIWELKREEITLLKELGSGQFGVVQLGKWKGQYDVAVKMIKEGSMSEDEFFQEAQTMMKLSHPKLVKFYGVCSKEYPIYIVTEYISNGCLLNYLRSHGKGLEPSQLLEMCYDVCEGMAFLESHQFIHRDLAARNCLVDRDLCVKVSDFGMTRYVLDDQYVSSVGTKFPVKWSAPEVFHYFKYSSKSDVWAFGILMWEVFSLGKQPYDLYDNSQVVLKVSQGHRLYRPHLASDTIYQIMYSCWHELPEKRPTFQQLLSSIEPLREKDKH
The following applies: at 0.1 µM.

Assay [15] deals with T1, Cytoplasmic tyrosine-protein kinase BMX (Homo sapiens). To be noted: at 1 µM.
Assay [16] concerns the target Protein-tyrosine kinase 6 (Homo sapiens) (UniProt Q13882). To be noted: at 0.1 µM.
Assay [17] shares this target. The following applies: at 1 µM.
The target of assay [18] is Tyrosine-protein kinase BTK (Homo sapiens) (UniProt Q06187). To be noted: at 0.1 µM.
Sequence of Tyrosine-protein kinase BTK (Homo sapiens) (Q06187 whole entry): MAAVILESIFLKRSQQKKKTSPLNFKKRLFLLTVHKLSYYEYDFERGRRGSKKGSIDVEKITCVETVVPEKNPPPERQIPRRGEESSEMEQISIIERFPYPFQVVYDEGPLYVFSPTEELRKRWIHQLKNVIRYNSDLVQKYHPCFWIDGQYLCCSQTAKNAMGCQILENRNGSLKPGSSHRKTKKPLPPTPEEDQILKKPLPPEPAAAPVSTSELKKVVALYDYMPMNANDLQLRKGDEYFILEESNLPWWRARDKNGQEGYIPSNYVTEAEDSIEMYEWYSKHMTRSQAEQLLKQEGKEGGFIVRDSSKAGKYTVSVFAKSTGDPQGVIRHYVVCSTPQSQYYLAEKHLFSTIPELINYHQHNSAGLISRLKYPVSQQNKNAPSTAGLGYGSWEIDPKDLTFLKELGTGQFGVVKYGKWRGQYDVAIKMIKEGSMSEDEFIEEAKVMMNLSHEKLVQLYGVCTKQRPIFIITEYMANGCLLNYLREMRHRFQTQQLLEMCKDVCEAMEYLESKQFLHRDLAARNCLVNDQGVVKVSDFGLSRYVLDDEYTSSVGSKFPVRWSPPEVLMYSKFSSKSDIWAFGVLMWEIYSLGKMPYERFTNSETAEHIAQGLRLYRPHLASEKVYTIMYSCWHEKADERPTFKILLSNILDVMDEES
For assay [19] the target is unchanged. To be noted: at 1 µM.
The target of assay [20] is Tyrosine-protein kinase CSK (Homo sapiens) (UniProt P41240). To be noted: at 0.1 µM.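 Further: value given is the averaged percent inhibition of CSK kinase activity, from the GSK PKIS kinase inhibitor set screening panel.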
Sequence of Tyrosine-protein kinase CSK (Homo sapiens) (P41240 2-450 limits assumed): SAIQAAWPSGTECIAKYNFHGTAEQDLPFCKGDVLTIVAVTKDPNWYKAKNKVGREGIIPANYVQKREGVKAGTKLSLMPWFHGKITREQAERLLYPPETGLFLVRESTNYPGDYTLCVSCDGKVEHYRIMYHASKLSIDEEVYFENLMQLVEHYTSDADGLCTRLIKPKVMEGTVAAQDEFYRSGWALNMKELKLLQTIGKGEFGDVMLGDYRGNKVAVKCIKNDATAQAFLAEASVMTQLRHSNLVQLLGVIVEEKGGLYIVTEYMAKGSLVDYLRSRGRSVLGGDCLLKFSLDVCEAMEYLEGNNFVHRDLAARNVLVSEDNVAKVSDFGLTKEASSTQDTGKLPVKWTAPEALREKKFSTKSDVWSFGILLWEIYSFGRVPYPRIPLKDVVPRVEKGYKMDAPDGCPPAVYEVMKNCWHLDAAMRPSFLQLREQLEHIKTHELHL

Sequence of Protein-tyrosine kinase 6 (Homo sapiens) (Q13882 whole entry, looked up): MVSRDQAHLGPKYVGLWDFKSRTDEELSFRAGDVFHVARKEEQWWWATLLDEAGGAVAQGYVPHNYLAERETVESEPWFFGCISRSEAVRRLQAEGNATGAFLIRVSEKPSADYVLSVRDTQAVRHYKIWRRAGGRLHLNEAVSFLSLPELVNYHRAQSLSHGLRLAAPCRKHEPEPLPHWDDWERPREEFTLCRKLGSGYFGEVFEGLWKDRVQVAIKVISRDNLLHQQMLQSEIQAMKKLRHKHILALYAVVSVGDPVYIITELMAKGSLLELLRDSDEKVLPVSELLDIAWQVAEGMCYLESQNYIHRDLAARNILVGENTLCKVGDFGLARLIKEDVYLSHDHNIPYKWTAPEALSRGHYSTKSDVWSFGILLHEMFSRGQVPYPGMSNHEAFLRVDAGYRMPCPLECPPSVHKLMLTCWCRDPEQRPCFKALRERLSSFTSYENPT
Sequence of Tyrosine-protein kinase Blk (Homo sapiens) (P51451 2-505 limits assumed): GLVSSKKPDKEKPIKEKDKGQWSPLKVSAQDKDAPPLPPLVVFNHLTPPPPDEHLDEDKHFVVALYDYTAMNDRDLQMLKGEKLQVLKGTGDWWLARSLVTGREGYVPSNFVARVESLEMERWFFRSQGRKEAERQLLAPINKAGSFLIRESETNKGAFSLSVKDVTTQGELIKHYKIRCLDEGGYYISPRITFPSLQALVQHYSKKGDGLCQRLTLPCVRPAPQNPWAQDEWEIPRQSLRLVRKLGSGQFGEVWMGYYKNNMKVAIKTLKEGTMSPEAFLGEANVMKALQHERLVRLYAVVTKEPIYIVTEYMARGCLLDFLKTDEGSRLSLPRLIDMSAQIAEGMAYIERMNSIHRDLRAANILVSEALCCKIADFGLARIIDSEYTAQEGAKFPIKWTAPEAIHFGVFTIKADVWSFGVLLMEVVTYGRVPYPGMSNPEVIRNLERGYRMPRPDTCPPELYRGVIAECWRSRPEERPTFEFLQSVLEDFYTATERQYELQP

For `Clc1ccc(CNc2nccc(-c3cnn4ncccc34)n2)cc1`, the inhibition in assay [1] was 2.99%; in [2], 2.53%; in [3] it was 4.96%; in assay [4], 1.08%; in assay [5], 8.86%; in assay [6] it was -0.45%. Also, the inhibition worked out at 3.1% in assay [7]; 3.17% in assay [8]; 7.59% in assay [9]; 1.22% in assay [10]; 2.45% in [11]; 1.31% in [12]. For the same compound, the inhibition in [13] was 3.34%; in assay [14], -1.56%; in assay [15], 2.62%; in assay [16], 0.74%; in assay [17], 3.52%; in [18], 0.65%. Also, the results for the inhibition in [19] and in assay [20] were 1.7% and 3.92%, respectively.

For the compound `CCS(=O)(=O)c1ccc(OC)c(Nc2ncc(-c3cccc(-c4ccccc4F)c3)o2)c1`, the inhibition in [1] is 18%; in [2], 60.6%; in [3], 91.4%; in [4], 13.7%; in assay [5], 77.8%; in assay [6], 1.79%. In addition, the inhibition in assay [7] worked out at 4.33%; in assay [8] it was 7.9%; in [9] it was 65.1%; in assay [10], 0.9%; in assay [11], 2.28%; in assay [12], 8.74%. Also, the inhibition in assay [13] was 55.5%; in assay [14], -4.54%; in assay [15], 9.3%; in assay [16], 1.06%; in assay [17] it was 10.8%; in assay [18], -0.93%. Besides, the inhibition in assay [19] was found to be 3.93%; in [20], 0.57%.

Regarding `O=C(Nc1n[nH]c2nc(-c3ccco3)ccc12)C1CC1`, the inhibition is 12.8% in [1]; 4.47% in assay [2]; 7.45% in assay [3]; 3.94% in assay [4]; 14% in assay [5]; 1.35% in assay [6]. Also, the inhibition was 2.65% in assay [7]; 4.39% in assay [8]; 6.13% in [9]; 2.04% in [10]; 5.23% in [11]; 0.69% in [12]. Moreover, the inhibition in assay [13] was 5.1%; in assay [14], -0.85%; in [15], 1.83%; in [16] it was 2.56%; in assay [17], 1.59%; in [18], 0.36%. Besides, the inhibition in assay [19] worked out at 0.7%; in assay [20], 0.84%.

For the compound `CCc1cccc(CC)c1/C=C/c1cncc(C(=O)NC)c1`, the inhibition in [1] came out at 4.76%; in [2], 5.29%; in assay [3] it was 22.2%; in assay [4], 8.06%; in assay [5] it was 45.9%; in [6], 2.66%. The inhibition in [7] is 4.03%; in assay [8], 5.58%; in assay [9], 12.9%; in assay [10] it was -2.3%; in assay [11] it was -1.28%; in [12], 2.14%. For the same compound, the inhibition was determined as 4.46% in assay [13]; 0.51% in assay [14]; 4.87% in assay [15]; 2.78% in assay [16]; 3.98% in assay [17]; 2.48% in assay [18]. Besides, the inhibition in assay [19] was found to be 2.98%; in assay [20] it was 1.29%.

`COc1cc(Nc2ncc3c(C)nc(-c4cccc(Oc5ccccc5)c4)n3n2)cc(OC)c1OC`: the inhibition in assay [1] was 3.35%; in assay [2], 4.25%; in [3] it was 2.77%; in [4], 2.33%; in assay [5] it was 3.84%; in assay [6] it was 1.5%. The inhibition in assay [7] is 12.7%; in assay [8] it was 2.57%; in assay [9] it was 0.57%; in assay [10], 0.02%; in assay [11], 4.22%; in [12], 0.63%. Moreover, the inhibition in [13] is 4.56%; in assay [14] it was 0.46%; in [15], 4.17%; in [16], 1.26%; in assay [17], 1.89%; in assay [18], 1.08%. Further, the inhibition in assay [19] was determined as 1.57%; in assay [20], 4.01%.

`Cc1ccc(C(=O)NC2CCC2)cc1-c1ccc(C(=O)NCC2CC2)cc1`: the inhibition in assay [1] was -1.77%; in assay [2] it was 2.23%; in assay [3] it was 0.38%; in [4], 3.73%; in [5], 5.96%; in assay [6], 2.79%. The inhibition was 3.48% in [7]; 3.15% in assay [8]; 0.48% in [9]; -4.44% in [10]; -1.14% in assay [11]; 2.1% in assay [12]. Further, the inhibition in [13] is 1.49%; in assay [14] it was 8.25%; in [15], 2.61%; in [16] it was 1.28%; in [17] it was 1.95%; in assay [18], 0.87%. Also, the inhibition in assay [19] was 0.88%; in assay [20], -0.66%.

With `NC(=O)c1cc(-c2ccncc2)cc(-c2ccccc2)c1N`, the inhibition in assay [1] was found to be 3.04%; in [2], 8.23%; in assay [3] it was 40.8%; in assay [4], 7.61%; in [5], 40.2%; in assay [6], 3.8%. The inhibition is 5.19% in assay [7]; 6.19% in assay [8]; 54.2% in assay [9]; -7.51% in assay [10]; -6.8% in assay [11]; 3.86% in assay [12]. Also, the inhibition in [13] was 17.5%; in assay [14], 11.8%; in assay [15], 49.6%; in assay [16], 5.89%; in assay [17], 36.9%; in assay [18], 1.6%. Besides, the inhibition in assay [19] amounted to 11.8%; in assay [20] it was 5.98%.

Broadly, the inhibition is the drop in the measured response relative to a control, in per cent.
